APEX1 inh: APE1 (human) endonuclease inhibition | P27695 | recombinant APE1, TAMRA/BHQ-2 abasic DNA cleavage fluorescence | Potency, µM (titrated, usually from 65.8 µM), actives largely listed as inhibitors | hit rate 0.35% among 350,000; also: nearly all actives have a fitted effect of over 55% in size
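Compound pre-exposure to 0.75 nM APE1, 15 min at ambient temperature. Reaction initiated with 50 nM TAMRA/BHQ-2 THF substrate, read immediately in kinetic mode, 525 nm excitation, 598 nm emission.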
ERG-DNA inh: ERG Ets/DNA interaction inhibition. P11308. hit rate 0.028% among 370,000. Potency, µM (doses to about 76.9 µM), most hits filed as inhibitors. AID 624246. fluorescence polarization, His-ERG Ets domain / labelled DNA; active = well fitted inhibition curve with a large enough effect in the polarisation, with a control signal flat; inconclusive = small, poorly fitted or top-dose-only effect, or effect the other way, or a change in a side signal; inactive = no such curve, though single readings can be large or run the other way; the % refers to the polarisation;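 also: polarization taken with two DNA probes labelled with fluorescein and Texas red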
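His-tagged ERG Ets domain (1 uM in the protein solution; 300mM KCl, 50mM Tris-HCl, 1mM EDTA, 1mM DTT, pH 7.5) received compound, then a probe mix of 5 nM fluorescein-DNA and 100nM Texas-615-DNA. Fluorescence polarization was read for both dyes.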
BLM inh: inhibitors of human Bloom syndrome helicase BLM. P54132. recombinant BLM DNA unwinding, fluorescence dequenching. Potency, µM (doses to about 56.1 µM), hits mostly inhibitors. hit rate 0.2% among 350,000; also: nearly all actives have a fitted effect of over 35% in size
Target sequence (P54132 whole entry, looked up): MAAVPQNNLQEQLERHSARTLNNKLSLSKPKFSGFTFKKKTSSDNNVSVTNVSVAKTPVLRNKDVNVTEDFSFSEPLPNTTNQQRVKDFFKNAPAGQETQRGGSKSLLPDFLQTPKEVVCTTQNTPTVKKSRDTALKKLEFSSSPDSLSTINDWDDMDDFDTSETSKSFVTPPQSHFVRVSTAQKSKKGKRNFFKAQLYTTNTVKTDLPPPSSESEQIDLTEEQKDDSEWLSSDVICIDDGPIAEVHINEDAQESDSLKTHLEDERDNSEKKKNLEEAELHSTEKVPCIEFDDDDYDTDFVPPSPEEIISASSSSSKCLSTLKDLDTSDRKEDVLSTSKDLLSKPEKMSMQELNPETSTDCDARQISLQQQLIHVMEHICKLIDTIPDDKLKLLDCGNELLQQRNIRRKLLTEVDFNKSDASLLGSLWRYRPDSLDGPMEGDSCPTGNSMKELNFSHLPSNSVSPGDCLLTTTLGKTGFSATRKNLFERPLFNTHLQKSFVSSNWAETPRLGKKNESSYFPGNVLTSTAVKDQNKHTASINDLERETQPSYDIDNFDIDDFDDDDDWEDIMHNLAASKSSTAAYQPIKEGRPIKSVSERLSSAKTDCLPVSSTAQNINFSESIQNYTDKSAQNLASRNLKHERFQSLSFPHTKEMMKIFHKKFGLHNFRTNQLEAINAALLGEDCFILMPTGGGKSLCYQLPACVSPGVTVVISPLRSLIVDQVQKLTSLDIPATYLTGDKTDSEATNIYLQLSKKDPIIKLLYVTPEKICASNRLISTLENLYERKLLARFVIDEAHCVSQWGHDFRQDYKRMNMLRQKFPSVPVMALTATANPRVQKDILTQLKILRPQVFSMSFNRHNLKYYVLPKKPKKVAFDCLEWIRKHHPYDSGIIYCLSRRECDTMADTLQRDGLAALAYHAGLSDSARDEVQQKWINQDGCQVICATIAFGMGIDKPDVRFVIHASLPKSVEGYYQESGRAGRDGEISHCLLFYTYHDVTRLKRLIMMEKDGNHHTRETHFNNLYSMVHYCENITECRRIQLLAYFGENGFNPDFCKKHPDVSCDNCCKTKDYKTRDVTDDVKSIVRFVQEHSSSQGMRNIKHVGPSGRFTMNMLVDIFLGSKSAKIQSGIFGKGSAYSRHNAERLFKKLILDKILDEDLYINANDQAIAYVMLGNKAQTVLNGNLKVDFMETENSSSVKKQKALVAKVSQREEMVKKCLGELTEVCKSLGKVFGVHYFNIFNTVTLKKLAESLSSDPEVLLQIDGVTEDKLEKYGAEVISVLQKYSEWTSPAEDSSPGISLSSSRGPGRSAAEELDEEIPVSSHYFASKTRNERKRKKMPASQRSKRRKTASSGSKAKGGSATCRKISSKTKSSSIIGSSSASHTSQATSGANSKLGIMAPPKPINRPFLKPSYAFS
WRN inhibitor: blocks human WRN helicase; Potency, µM (titrated, usually from 114 µM), hits mostly inhibitors; WRN helicase unwinding, fluorescent forked duplex, kinetic; hit rate 0.46% among 360,000; Q14191; AID 651768; also: nearly all actives have a fitted effect of over 55% in size
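Primary qHTS, 1536-well format. 20 nM WRN + compound, 15 min RT; start with 100 nM forked fluorophore/quencher duplex, 2 mM ATP (final); kinetic read ex 525/em 598 nm.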
RECQ1 inh: inhibitors of human RECQ1 DNA helicase | P46063 | RECQ1 DNA unwinding, red fluorescence kinetic read | Potency, µM (top dose mostly 57.3 µM), most hits filed as inhibitors | hit rate 0.54% among 240,000; also: nearly all actives have a fitted effect of over 30% in size
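50 nM RECQ1T1 preincubated 15 min with compound in Tris pH 8.0 buffer with MgCl2, DTT, Tween-20 and 2.5 ug/ml poly(dI-dC); started with 200 nM TAMRA/BHQ-2 forked duplex and 2 mM ATP. Unwinding read as fluorescence (525/598 nm), two reads 2 h apart.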
GCN5L2 inh: GCN5L2 (KAT2A) acetyltransferase inhibition. Q92830. GCN5L2 HAT assay, ThioGlo1 CoA-SH fluorescence. Potency, µM (doses to about 58.9 µM), usual class: inhibitors. hit rate 0.21% among 390,000
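qHTS, 1536-well. 20nM enzyme, pH 7.5 HEPES/EDTA/Tween-20 buffer; 15 min compound preinc., RT. Start: 75uM H3(1-25), 70uM AcCoA, 50uM ThioGlo1. Read Ex340/Em540 at t=0 (autofluorescence flag) and t=20 min.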
Hits are given with their value; – = inactive; ? = inconclusive; · = no result given; [ ] = another dose, or the depositor's remark. Most compounds without a hit are left out; they make up all but 0.88% or so of the library. Unless noted, calls follow the shape of the dose curve; as a rule, active = well fitted curve in the direction sought with a large enough effect; inconclusive = small, poorly fitted or top-dose-only effect, or another doubt; inactive = no such curve, though single readings can be large; an effect the other way counts as inactive or inconclusive.

SMILES	APEX1 inh	ERG-DNA inh	BLM inh	WRN inhibitor	RECQ1 inh	GCN5L2 inh
COc1ccc(C=O)cc1OC	–	·	·	·	–	·
O=C1NC(=O)N(Cc2ccc(F)cc2)C(=O)/C1=C/c1cccs1	–	–	–	39.8µM	–	–
O=C1NC(=O)C(=Cc2ccc(Sc3ccccc3)o2)C(=O)N1	–	?	–	11µM	–	–
Cc1cc(/C=C2\C(=O)NC(=O)N(c3cccc(F)c3)C2=O)c(C)n1-c1ccc(C(=O)O)c(Cl)c1	–	–	–	–[11.6 µM]	·	–
Cc1ccc(N2C(=O)NC(=O)/C(=C\c3cc(C)n(-c4ccc(C(=O)O)cc4)c3C)C2=O)cc1	–	–	–	–[11.6 µM]	·	–
CCN1CCC[C@@H](OC(=O)C(c2ccccc2)c2ccccc2)C1	·	·	–	·	–	–
COC(=O)c1cncn1C(C)c1ccccc1 (centres undefined)	–	–	–	–	–	–
CNc1ccc2nc3ccccc3[n+](C)c2c1	21µM	5µM	18µM	3µM	·	–
N#Cc1c(/N=C/c2c(O)n(Cc3ccco3)c(=O)[nH]c2=O)sc2c1CCCC2	?	–	–	56µM	?	?
CCC12CCN(CCc3ccc(F)cc3)CC1Oc1c(O)cccc12 (centres undefined)	–	·	·	·	·	·
CCOC(=O)N1CCN(/[N+]([O-])=N/Oc2ccc([N+](=O)[O-])cc2[N+](=O)[O-])CC1C (centres undefined)	–	·	–	·	–	·
CCCCn1c(O)c(/C=N/NC(=O)c2ccncc2)c(=O)[nH]c1=S	–	–	–	32µM	?	–
C[C@@H]1C[C@@H]2[C@H]([C@H]3C=C(COC(=O)c4ccccc4)[C@@H](O)[C@]4(O)[C@@H](O)C(OC(=O)c5ccccc5)=C[C@@]14C3=O)C2(C)C	–	·	–	·	–	–
CC[N+](=O)[O-]	–	·	·	·	–	·
O=c1[nH]c(=O)n(Cc2ccco2)c(O)c1C=NCc1cccs1	–	–	–	–	–	·
CSc1ncc(/C=C2/C(=O)NC(=O)N(c3ccc(C(C)C)cc3)C2=O)cn1	–	–	–	50µM	–	–
CC1Oc2cc3c(-c4c(O)cc(O)c5c(O)c6c(cc45)OC(C)C(C)C6=O)c(O)cc(O)c3c(O)c2C(=O)C1C (centres undefined)	?	–	–	63µM	25µM	25µM
COc1cc2c(cc1O)C[C@H]1c3c(cc(OC)c(O)c3-2)CCN1C	?	·	–	·	25µM	·
COC(=O)C1=C(C(=O)OC)SC2(S1)C(C(=O)OC)=C(C(=O)OC)Sc1c2ssc1=O	·	·	·	13µM	·	·
CCC12CCN(C)CC1Oc1c(C)cccc12 (centres undefined)	–	·	·	·	·	·
CC1=C(C(=O)O)N2C(=O)[C@@H](NC(=O)CCCC(=O)O)[C@H]2SC1	–	–	–	–	–	–
CN(C)c1ccc(/C=C/C=C2/C(=O)NC(=O)N(c3ccccc3)C2=O)cc1	–	–	–	17.8µM	–	–
C[n+]1c2ccccc2nc2ccc(NCCO)cc21	27µM	7.9µM	18µM	4.7µM	·	–
Cc1cccc(N2C(=O)NC(=O)/C(=C/c3ccc([N+](=O)[O-])o3)C2=O)c1	?	?	–	28.2µM	–	25.1µM
CCCCC(CC)COC(=O)c1ccc(C(=O)OCC(CC)CCCC)c(C(=O)OCC(CC)CCCC)c1 (centres undefined)	–	·	·	·	–	·
SMILES	APEX1 inh	ERG-DNA inh	BLM inh	WRN inhibitor	RECQ1 inh	GCN5L2 inh
Cc1cc(/C=C2\C(=O)NC(=O)N(Cc3ccco3)C2=O)c(C)n1-c1ccc(O)cc1	–	–	25µM	?	–	–
CN1C(=O)/C(=C/c2ccc(N3CCCCCC3)o2)C(=O)NC1=S	?	?	–	–	–	–
Cc1ccc(OCCn2cccc2/C=C2/C(=O)NC(=O)N(Cc3ccco3)C2=O)cc1	–	–	–	?	?	–
COc1ccc(N2C(=O)NC(=O)/C(=C/c3cccc(OC(=O)c4cccs4)c3)C2=O)cc1Cl	–	–	–	?	–	?
COc1ccc(-c2oc3cc(OC)ccc3c(=O)c2O)cc1	–	·	–	·	–	?
CCc1ccc(N2C(=O)NC(=O)/C(=C\c3cccn3CCOc3ccc(C(C)C)cc3)C2=O)cc1	–	–	–	–	25µM	–
COP(=S)(OC)SCn1nnc2ccccc2c1=O	–	–	–	·	–	40µM
CN(C)c1ccc(C=C2C(=O)NC(=S)NC2=O)cc1	·	–	·	35µM	·	·
[Hg+][c]1ccccc1	·	·	–	·	·	0.45µM
Cc1cccc(N2C(=O)NC(=O)/C(=C\C=C\c3ccco3)C2=O)c1	?	–	–	–	22.4µM	–
Cc1ccc(-c2cn3c(=S)[nH]nc3s2)cc1	–	–	–	–	–	14µM
C=CCN1C(=O)NC(=O)/C(=C/c2ccc(OC)c(CSc3ccccn3)c2)C1=O	–	–	–	?	–	–
CCCCN1C(=O)NC(=O)/C(=C/c2cnc(SC)nc2)C1=O	–	–	–	40µM	–	–
COc1ccc(CN2C(=O)NC(=O)/C(=C/c3ccc([N+](=O)[O-])o3)C2=O)cc1	?	·	?	·	10µM	22.4µM
Cc1nc2c(=O)n(C)c(=O)nc-2n(C)n1	–	–	0.79µM	–[11.6 µM]	–	–
COc1cccc([C@@]2(O)CCCCC2CN(C)C)c1 (some centres undefined)	–	·	–	·	–	–
Cn1ccnc1	?	·	·	·	–	–
NC(=O)c1cn(C2CCCCC2)c2ccccc2c1=O	–	–	–	–	·	–
Cc1ccc(N2C(=O)NC(=O)/C(=C\C=C\c3ccco3)C2=O)cc1C	–	–	–	15.8µM	28.2µM	–
